Measured values: PubChem BioAssay
Active and inactive are the calls of the source.

Assays:
[1] = test system: Plasmodium falciparum Sir2 (PF13_0152, Sir2A); experiment: Plasmodium falciparum Sir2A binding compounds – biochemical, small-molecule microarray, 635 nm fluorescence, primary screen (AID 1098); details: fluorescence 635 nm, higher = more signal;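 further: score merges spot fluorescence intensity with its signal-to-noise ratio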
[2] = probe aDKK1 binding to arrayed compounds – biochemical, biotinylated probe, 635/667 nm fluorescence, primary screen (AID 1099); details: small-molecule microarray, higher = more signal;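 further: score merges 667nm spot fluorescence with signal to noise across triplicate slides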
[3] = probe aCHRDL2 binding to arrayed compounds – biochemical, biotinylated probe, 635/667 nm fluorescence, primary screen (AID 1100); details: small-molecule microarray, higher = more signal
[4] = change in splice reporter luminescence, either direction, cell-based, HEK293, spliceosome inhibition project, primary screen (AID 1101); details: HEK293 splicing luciferase reporter, 24 h, higher = more signal, called active from +8 up or from −8 down;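 further: HEK293 cells carrying a splicing-competent luciferase reporter gene; test concentration not given here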
[5] = target: Fibroblast growth factor 10 (Homo sapiens) (UniProt O15520); experiment: compounds binding fibroblast growth factor 10 – biochemical, small-molecule microarray, 635 nm fluorescence, primary screen (AID 1102); details: FGF10 binding, fluorescence 635 nm, higher = more signal
Sequence of Fibroblast growth factor 10 (Homo sapiens) (O15520 whole entry, looked up): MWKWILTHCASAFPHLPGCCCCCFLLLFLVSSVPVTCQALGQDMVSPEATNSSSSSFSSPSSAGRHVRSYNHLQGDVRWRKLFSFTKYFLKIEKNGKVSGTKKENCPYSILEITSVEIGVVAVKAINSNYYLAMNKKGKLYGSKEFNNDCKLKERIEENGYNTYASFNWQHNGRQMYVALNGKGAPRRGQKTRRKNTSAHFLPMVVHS

[6] = test system: glycogen synthase kinase-3 (GSK3A per assay name; protocol says GSK3B); experiment: compounds binding glycogen synthase kinase-3 – biochemical, small-molecule microarray, 635 nm fluorescence, GSK3A, primary screen (AID 1103); details: fluorescence 635 nm, higher = more signal; further: the record names both GSK3A and GSK3B
[7] = target: Epidermal growth factor receptor (Homo sapiens) (UniProt P00533); experiment: compounds binding epidermal growth factor receptor – biochemical, small-molecule microarray, 635 nm fluorescence, primary screen (AID 1104); details: EGFR binding, higher = more signal;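 further: score merges 667 nm emission intensity with spot signal to noise over triplicate slides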
Sequence of Epidermal growth factor receptor (Homo sapiens) (P00533 whole entry, looked up): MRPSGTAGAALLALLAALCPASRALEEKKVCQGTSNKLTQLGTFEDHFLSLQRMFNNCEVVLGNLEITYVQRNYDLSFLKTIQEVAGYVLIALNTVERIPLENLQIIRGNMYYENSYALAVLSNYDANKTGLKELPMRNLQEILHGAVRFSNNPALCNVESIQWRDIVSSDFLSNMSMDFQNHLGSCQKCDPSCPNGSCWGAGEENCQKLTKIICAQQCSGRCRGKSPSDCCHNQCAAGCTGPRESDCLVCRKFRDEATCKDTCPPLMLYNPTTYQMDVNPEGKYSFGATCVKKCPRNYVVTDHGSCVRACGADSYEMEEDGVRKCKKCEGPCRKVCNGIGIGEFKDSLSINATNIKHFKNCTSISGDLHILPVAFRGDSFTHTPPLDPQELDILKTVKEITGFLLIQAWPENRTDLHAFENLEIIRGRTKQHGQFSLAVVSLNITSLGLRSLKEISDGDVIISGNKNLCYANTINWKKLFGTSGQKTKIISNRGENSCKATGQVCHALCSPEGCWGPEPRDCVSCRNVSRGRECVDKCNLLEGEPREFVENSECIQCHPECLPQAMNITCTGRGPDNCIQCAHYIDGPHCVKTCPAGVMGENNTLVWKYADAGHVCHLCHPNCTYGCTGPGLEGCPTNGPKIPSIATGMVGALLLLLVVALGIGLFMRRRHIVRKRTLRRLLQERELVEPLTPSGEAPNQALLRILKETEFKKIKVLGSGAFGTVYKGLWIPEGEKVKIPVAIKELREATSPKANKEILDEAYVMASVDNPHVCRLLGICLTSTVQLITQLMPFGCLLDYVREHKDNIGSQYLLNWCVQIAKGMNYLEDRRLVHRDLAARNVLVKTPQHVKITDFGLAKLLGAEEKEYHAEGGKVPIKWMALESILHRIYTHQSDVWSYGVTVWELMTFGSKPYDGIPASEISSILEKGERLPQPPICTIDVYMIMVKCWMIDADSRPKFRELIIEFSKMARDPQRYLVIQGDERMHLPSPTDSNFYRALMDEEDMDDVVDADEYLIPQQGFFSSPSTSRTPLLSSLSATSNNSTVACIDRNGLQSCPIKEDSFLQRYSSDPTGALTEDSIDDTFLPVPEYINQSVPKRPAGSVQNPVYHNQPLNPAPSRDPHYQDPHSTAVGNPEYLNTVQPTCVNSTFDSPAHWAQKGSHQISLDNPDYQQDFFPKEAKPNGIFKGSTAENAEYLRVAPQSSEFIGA

[8] = target: Follistatin-related protein 3 (Homo sapiens) (UniProt O95633); experiment: compounds binding follistatin-related protein 3 – biochemical, small-molecule microarray, 635 nm fluorescence, primary screen (AID 1105); details: FSTL3 binding, higher = more signal;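 further: score merges emission near 667 nm and signal to noise per printed spot across three slides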
Sequence of Follistatin-related protein 3 (Homo sapiens) (O95633 whole entry, looked up): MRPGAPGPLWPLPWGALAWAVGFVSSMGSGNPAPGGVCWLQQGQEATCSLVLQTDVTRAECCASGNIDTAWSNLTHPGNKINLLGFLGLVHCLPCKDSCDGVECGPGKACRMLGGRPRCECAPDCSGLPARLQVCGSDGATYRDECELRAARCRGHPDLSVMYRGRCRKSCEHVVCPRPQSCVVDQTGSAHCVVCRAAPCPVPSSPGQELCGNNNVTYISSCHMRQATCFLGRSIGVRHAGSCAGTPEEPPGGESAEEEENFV

[9] = target: Dickkopf-related protein 1 (Homo sapiens) (UniProt O94907); experiment: small molecules binding DKK1 protein – biochemical, small-molecule microarray, 635 nm fluorescence scan, primary screen (AID 1106); details: higher = more signal;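 further: score merges emission near 667 nm with signal to noise over three replicate slides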
Sequence of Dickkopf-related protein 1 (Homo sapiens) (O94907 whole entry, looked up): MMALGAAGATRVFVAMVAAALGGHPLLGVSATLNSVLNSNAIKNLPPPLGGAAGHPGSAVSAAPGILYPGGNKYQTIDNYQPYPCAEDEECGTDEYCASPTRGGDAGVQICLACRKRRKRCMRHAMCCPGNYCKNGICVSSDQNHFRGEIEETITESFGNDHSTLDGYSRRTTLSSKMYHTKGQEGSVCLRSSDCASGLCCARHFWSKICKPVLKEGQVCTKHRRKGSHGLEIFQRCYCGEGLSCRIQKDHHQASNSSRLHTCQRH

[10] = test system: Inhibin beta A chain (activin A); experiment: small molecules binding activin A – biochemical, small-molecule microarray, 635 nm fluorescence scan, primary screen (AID 1107); details: INHBA, higher = more signal;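 further: mouse activin A protein probed at 4.33 µg/mL on printed slides; score merges bound-protein fluorescence near 667 nm with spot signal-to-noise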
[11] = test system: Human papillomavirus type 1a protein E7 (residues 44-93); experiment: small molecules binding HPV E7 44-93 – biochemical, small-molecule microarray, residues 44-93, 635 nm fluorescence, primary screen (AID 1108); details: fluorescence 635 nm, higher = more signal;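 further: E7 fragment applied at 1 µg/mL in TBST for 1 h at 4 C; score combines spot fluorescence with its signal to noise ratio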
[12] = hepatitis C replication reporter changes, two-sided – Huh7 cells, luciferase reporter, HCV replication inhibitor project, primary screen (AID 1109); details: Huh7 HCV replicon luciferase reporter, 48 h; higher = more signal;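 further: huh7 hepatoma cells harbouring a luciferase neomycin HCV replicon reporter; luciferase luminescence as measure of HCV replicon replication; test concentration not given here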
[13] = target: Left-right determination factor 2 (Homo sapiens) (UniProt O00292); experiment: small molecules binding LEFTY2 protein – biochemical, small-molecule microarray, 635 nm fluorescence scan, primary screen (AID 1110); details: higher = more signal
Sequence of Left-right determination factor 2 (Homo sapiens) (O00292 whole entry, looked up): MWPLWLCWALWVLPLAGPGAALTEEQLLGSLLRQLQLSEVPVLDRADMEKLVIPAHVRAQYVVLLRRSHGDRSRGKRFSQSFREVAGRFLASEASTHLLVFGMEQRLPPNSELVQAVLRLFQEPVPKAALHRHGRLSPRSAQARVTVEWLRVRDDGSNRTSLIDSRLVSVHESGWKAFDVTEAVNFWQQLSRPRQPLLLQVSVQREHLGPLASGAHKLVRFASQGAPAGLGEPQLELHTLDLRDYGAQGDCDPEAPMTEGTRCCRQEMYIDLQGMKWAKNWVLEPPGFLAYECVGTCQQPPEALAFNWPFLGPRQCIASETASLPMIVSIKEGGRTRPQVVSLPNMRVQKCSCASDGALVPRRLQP

[14] = target: Calmodulin-1 (Homo sapiens) (UniProt P0DP23); experiment: small molecules binding calmodulin-1 with EGTA – biochemical, small-molecule microarray, Cy5-labelled CALM1, profiling panel (AID 1111); details: Cy5-CALM1 binding fluorescence, higher = more signal;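 further: labelled calmodulin applied in Tris saline Tween buffer holding calcium plus EGTA and DTT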
[15] = target: Calmodulin-1 (Homo sapiens) (UniProt P0DP23); experiment: small molecules binding Ca-loaded calmodulin-1 – biochemical, small-molecule microarray, Cy5-labelled CALM1, plus calcium, artefact control for SMM control-protein annotation, profiling panel (AID 1112); details: Cy5-CALM1 binding fluorescence, higher = more signal;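 further: score merges spot fluorescence with signal to noise from triplicate slides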
[16] = probe aWnt5a binding to arrayed compounds – biochemical, biotinylated probe, 635/667 nm fluorescence, primary screen (AID 1113); details: small-molecule microarray, higher = more signal;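 further: score merges 667 nm fluorescence intensity with signal-to-noise per printed feature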
[17] = probe aShh binding to arrayed compounds – biochemical, biotinylated probe, 635/667 nm fluorescence, primary screen (AID 1114); details: small-molecule microarray, higher = more signal;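 further: probe is biotin-labelled aShh protein from a stem cell growth factor screen; measures binding of labelled protein to compounds printed on the slide; score merges feature fluorescence at 667 nm with signal-to-noise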
[18] = probe aNog binding to arrayed compounds – biochemical, biotinylated probe, 635/667 nm fluorescence, primary screen (AID 1115); details: small-molecule microarray, higher = more signal;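 further: probe is biotinylated aNog protein used at 0.15 µg/mL for 1 h at 4 C; z-score combines 667 nm fluorescence of each spot with its signal to noise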
[19] = target: Torsin-1A-interacting protein 1 (Homo sapiens) (UniProt Q5JTV8); experiment: compound microarray binding of lysate hLAP1 – cell lysate, small-molecule microarray, COS7 lysate, 635/667 nm fluorescence, primary screen (AID 1116); details: 635 nm fluorescence, higher = more signal
Sequence of Torsin-1A-interacting protein 1 (Homo sapiens) (Q5JTV8 whole entry, looked up): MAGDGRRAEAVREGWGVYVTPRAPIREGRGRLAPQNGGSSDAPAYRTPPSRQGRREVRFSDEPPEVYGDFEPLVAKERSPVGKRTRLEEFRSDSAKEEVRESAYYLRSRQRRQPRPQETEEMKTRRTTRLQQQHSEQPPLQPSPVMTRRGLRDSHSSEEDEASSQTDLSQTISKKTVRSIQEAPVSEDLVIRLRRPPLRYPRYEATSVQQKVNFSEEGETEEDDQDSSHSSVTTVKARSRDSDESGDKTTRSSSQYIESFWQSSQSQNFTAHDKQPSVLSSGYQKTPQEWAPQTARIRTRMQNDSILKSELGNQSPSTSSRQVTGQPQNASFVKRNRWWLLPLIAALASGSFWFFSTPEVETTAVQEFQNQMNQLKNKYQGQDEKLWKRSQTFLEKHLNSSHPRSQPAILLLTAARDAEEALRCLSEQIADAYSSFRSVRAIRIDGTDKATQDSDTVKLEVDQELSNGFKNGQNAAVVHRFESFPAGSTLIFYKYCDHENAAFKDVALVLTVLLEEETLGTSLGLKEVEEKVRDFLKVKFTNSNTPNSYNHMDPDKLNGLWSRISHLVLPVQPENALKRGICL

[20] = target: Alpha-bungarotoxin (Bungarus multicinctus) (UniProt P60615); experiment: compounds binding labelled alpha-BTX control protein – biochemical, small-molecule microarray, Alexa647 label, 635/667 nm fluorescence, artefact control for SMM control protein annotation, profiling panel (AID 1117); details: alpha-BTX-A647 binding fluorescence, higher = more signal
Sequence of Alpha-bungarotoxin (Bungarus multicinctus) (P60615 whole entry, looked up): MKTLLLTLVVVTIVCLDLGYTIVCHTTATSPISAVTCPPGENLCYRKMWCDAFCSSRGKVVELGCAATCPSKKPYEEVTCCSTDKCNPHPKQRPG

SMILES | composite z-score [1] | composite z-score [2] | composite z-score [3] | z-score [4] | composite z-score [5] | composite z-score [6] | composite z-score [7] | composite z-score [8] | composite z-score [9] | composite z-score [10] | composite z-score [11] | z-score [12] | composite z-score [13] | composite z-score [14] | composite z-score [15] | composite z-score [16] | composite z-score [17] | composite z-score [18] | composite z-score [19] | composite z-score [20]
C#CCNC(=O)[C@H](Cc1ccccc1)NC(=O)CCC(=O)O | -0.759 | -0.397 | -0.205 | -0.222 (inactive) | -0.688 | -1.14 | -0.659 | -1.22 | -0.447 | 0.735 | -0.665 | -0.25 | -0.0677 | -1.48 | -0.834 | -0.12 | -0.214 | -0.501 | 0.409 | -0.368
CCCCN1CC=CC23O[C@@H]4/C=C\CCC(C)OC(=O)C4[C@H]2C(=O)N(CCCCCO)[C@@H]3C1=O (stereo not given in full) | 0.0665 | -0.267 | 0.421 | -0.259 (inactive) | -1.28 | -0.577 | -0.762 | -0.668 | -1.41 | -0.323 | 0.15 | -0.275 | -1.39 | -0.78 | 0.0481 | -0.191 | -0.214 | -0.21 | 1.27 | -1.14
C#CCN(CC1=CCCCC1)[C@H](c1ccccc1Br)[C@@H](O)Cc1ccccc1 | 1.53 | -0.0907 | 0.979 | -1.37 (inactive) | -1.25 | -0.28 | -1.56 | -1.28 | -1.07 | 0.685 | -0.0413 | -2.33 | -1.07 | -0.929 | -0.568 | -0.118 | 0.108 | -0.368 | 0.632 | 0.92
C#CCN(CC=C(C)C)[C@H](CO)c1ccccc1 | -0.383 | -0.127 | -0.209 | -1.21 (inactive) | -0.0443 | 0.81 | 0.372 | 0.0894 | 0.352 | 0.942 | 0.309 | -0.817 | 0.185 | -0.171 | -0.438 | 0.0771 | -0.279 | -0.176 | 0.455 | 0.136
O=C(NCc1ccccc1)[C@@]1(CCS(=O)(=O)c2ccccc2)N=C(c2ccc(OCCCO)cc2)O[C@H]1c1ccccc1 | 0.691 | 0.717 | 1.03 | 0.0308 (inactive) | 1.28 | 1.12 | -0.304 | 0.866 | -0.393 | 0.525 | 1.44 | -2.25 | -0.125 | 1.43 | 0.112 | 0.111 | 0.0055 | -0.0597 | 1.32 | 2.03
O=C1O[C@H](c2ccccc2)[C@H](c2ccccc2)N2[C@H]1[C@@H](C(=O)Nc1nc3ccccc3s1)[C@]1(C(=O)Nc3ccc(C#CC4(O)CCCCCC4)cc31)[C@H]2c1ccc(OCCO)cc1 | 1.17 | 0.507 | 0.531 | 0.053 (inactive) | 1.24 | 1.02 | 0.662 | 0.714 | 0.525 | 0.523 | 0.877 | -2.09 | 0.426 | 1.91 | 0.0521 | -0.0381 | -0.0446 | 0.287 | 1.55 | 1.77
C=CCOC(=O)[C@H]1[C@@H]2C(=O)O[C@@H](c3ccccc3)[C@@H](c3ccccc3)N2[C@@H](c2ccc(OCCOC(=O)[C@H]3C[C@H]4C(=O)N[C@@H](CC(C)C)C(=O)N4[C@H]3c3ccc(O)cc3)cc2)[C@]12C(=O)Nc1ccc(I)cc12 | 1.5 | -0.271 | -0.3 | -0.281 (inactive) | 1.4 | 1.3 | 0.748 | 1.15 | 1.23 | 0.12 | 1.41 | -0.86 | 0.644 | 0.321 | -0.388 | 0.0597 | 0.0469 | 0.13 | 1.78 | 1.82
CC(C)C[C@@H]1NC(=O)[C@H]2C[C@@H](C(=O)NCCCCCCN(C)C)[C@@H](c3ccc(O)cc3)N2C1=O | 1.44 | 0.158 | -0.0008 | 0.561 (inactive) | 1.2 | 1.32 | 0.653 | 1.13 | 1.4 | 1.12 | 1.09 | 0.414 | 1.06 | -0.631 | -1.19 | -0.0337 | 0.207 | -0.284 | 1.03 | 0.419
C=C(C)C1C(=C)CN([C@H](CO)c2ccccc2)C1=O (stereo not given in full) | 1.35 | -0.172 | 0.22 | -0.622 (inactive) | -0.0267 | -0.599 | -0.476 | -0.0684 | -0.153 | 1.36 | 0.317 | -0.25 | -0.065 | -0.911 | -0.968 | -0.0459 | -0.154 | -0.229 | -0.486 | -0.605
CCOC(=O)[C@H]1C/C=C/C[C@H](C(=O)OCC)C(=O)O[C@H]2[C@@H](OC)O[C@H](CO)[C@@H](OC(=O)Nc3cccc(F)c3)[C@@H]2OC1=O | 1.39 | -0.438 | -0.174 | 0.68 (inactive) | 0.687 | 0.327 | -0.226 | -0.0088 | 0.254 | 0.519 | 1.14 | -3.56 | -0.169 | -0.192 | -0.273 | -0.0243 | 0.0818 | 1.93 | 0.556 | 0.729
CCCC[C@@H]1C[C@H]1[C@@H](NC(=O)c1ccco1)c1ccc(C(=O)OC)cc1 | -0.433 | 0.0294 | 0.838 | 0.965 (inactive) | 0.0373 | -1.09 | -0.643 | -0.76 | -0.633 | 0.807 | 0.0703 | -1.07 | -0.423 | 0.0927 | 0.555 | -0.027 | -0.217 | -0.261 | -0.392 | -0.335
